# From PubChem BioAssay (NCI)
# Compounds without any hit were thinned out: in the full panel of roughly 83,000, 20% have a hit.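 48-hour exposure, single concentration, 96-well plates; percent growth endpoint where 0 means no net growth. Active: below 10.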 Values without a mark were called inactive. The source made the active and inactive calls.
# Tested on: DU-145 prostate
# Experiment: NCI-60 one-dose screen, 48 h (100 = growth as untreated, 0 = no growth, -100 = all killed)
# Settings: 10 µM unless noted
row,Structure (SMILES),growth
1,CN1CCC(COc2cnc(-c3cccc(Cn4nc(-c5cccc(C#N)c5)ccc4=O)c3)nc2)CC1,77.8%
2,COc1cc(OC)c(/C=C/S(=O)(=O)Cc2ccc(OC)c(NCC(=O)O)c2)c(OC)c1,7.91% (active)
3,O=C(NOC[C@H](O)CO)c1ccc(F)c(F)c1Nc1ccc(I)cc1F,58.7%
4,C=CCN1C(=O)c2cccc3c(-c4ccc5c(c4)ncn5C4CCCCC4)ccc(c23)C1=O,72.5%
5,Cc1cc(O)cc(-c2c(-c3ccnc(-c4cccnc4)c3)cnn2C)c1,70.4%
6,O=[N+]([O-])c1cc(Br)cc2c1[nH]c1ccc(Br)cc12,77.1%
7,COc1cc2ncnc(Oc3cccc(NC(=O)Nc4cc(C(C)(C)C(F)(F)F)on4)c3)c2cc1OC,31.4%
8,CCNC(=O)Nc1nc2ccc(Oc3ccnc(C(=O)NC)c3)cc2s1,103%
9,COc1cccc2cc(-c3nc(C4CCC(C(=O)O)CC4)n4ncnc(N)c34)[nH]c12 (stereo not drawn),19.2%
10,CN1CCN(c2nc(C3=C(c4c[nH]c5ccccc45)C(=O)NC3=O)c3ccccc3n2)CC1,90.5%
11,Cc1cc2c(F)c(Oc3ncnn4cc(OC[C@@H](C)OC(=O)[C@H](C)N)c(C)c34)ccc2[nH]1,66.5%
12,S=C(NCc1ccc2c(c1)OCO2)N1CCN(c2ncnc3c2oc2ccccc23)CC1,35.4%
13,C=C1CC[C@@H]2[C@](C)(COC(C)=O)[C@H](OC(C)=O)CC[C@@]2(C)[C@@H]1C/C=C1/C(=O)OC[C@H]1OC(C)=O,50.9%
